Rows were chosen to be rich in hits. Some 19% of all compounds tested hit in one or more screens of this group.
HT1080-NT tox: kills 2HG-producing HT-1080-NT fibrosarcoma cells. 360,000 tested, 1.6% active. HT-1080-NT fibrosarcoma viability, CellTiter-Glo ATP luminescence, 48 h. Potency, µM (top dose mostly 46.1 µM), without a hit: at the highest dose activity, negative = less viability, most hits filed as cytotoxic;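 further: NT is the 2HG producing partner of a matched IDH1 knockdown line; potency means the concentration at half of the fitted maximal effect; 0% = DMSO-treated cells and -100% = media-only wells without cells; nearly all actives have a fitted effect of over 55% in size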
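Luminescent CellTiter-Glo readout after 48 hours of compound exposure at 37 degrees C defined viability of HT-1080-NT cells. Activity was normalized to DMSO wells and cell-free media wells; concentration-response curves were fitted and assigned curve classes.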
DT40 TDP1 CPT: growth inhibition of DT40 Tdp1-/-;hTDP1 cells with camptothecin (screen for TDP1 inhibitors) | chicken DT40 Tdp1-/-;hTDP1 cells + 20 nM CPT, ATP luminescence, 48 h | Potency, µM (titrated, usually from 46.2 µM), inactives show top-dose activity change, negative = growth inhibition, usual class: inhibitors | 420,000 tested, 12% active; further: potency means the concentration at half of the fitted maximal effect; nearly all actives have a fitted effect of over 55% in size
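Chicken DT40 Tdp1-/- cells stably complemented with human TDP1 were seeded at 400 cells/well in medium containing 20 nM camptothecin, exposed to pin-transferred compounds, and grown at 37 °C for at least 48 hr. Viability was read as ATP luminescence.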
DT40 TDP1 no CPT: qHTS for Inhibitors of human tyrosyl-DNA phosphodiesterase 1 (TDP1): qHTS in cells in absence of CPT; 420,000 tested, 15% active; Potency, µM (titrated, usually from 46.2 µM), for inactives: at the highest dose activity change, negative = growth inhibition, hits mostly inhibitors; AID 686978, 2013; DT40 Tdp1-/- hTDP1 cells, no CPT, ATP luminescence, 48 h; further: potency means the concentration at half of the fitted maximal effect; nearly all actives have a fitted effect of over 55% in size
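A cellular qHTS used chicken DT40 cells lacking endogenous Tdp1 but carrying stably transfected human TDP1. Compounds were applied without camptothecin, and cell growth kinetics were judged by ATP-dependent luminescence after ≥48 hr.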
HT1080 IDH1KD tx: toxicity to HT-1080 IDH1 knockdown cells (counter line); Potency, µM (titrated, usually from 46.1 µM), for inactives: top-dose activity, negative = toxicity, actives largely listed as cytotoxic; HT-1080 IDH1 knockdown viability, ATP luminescence, 48 h; 360,000 tested, 2% active; AID 686971;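 further: potency means the concentration at half of the fitted maximal effect; 0% = DMSO wells and -100% = cell-free medium wells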
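Luminescent ATP read-out (CellTiter-Glo, 10 min at room temperature) after 48 h compound exposure at 37 °C gave viability of IDH1-knockdown HT-1080 cells. Activity was normalised to DMSO and cell-free wells, then fitted as concentration-response curves.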
IL1B secr inh: inflammasome signaling inhibition, IL-1 beta readout; activity change, % at 57.5 µM; 360,000 tested, 4.7% active; AID 743279; THP-1 LPS/ATP IL-1B secretion, AlphaLISA, 16 h; active compounds read low; in the data active means activity change below about -50%; inconclusive means mostly about -30% to -49%
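Secreted IL-1B measured by AlphaLISA bead assay after 16 h compound exposure of THP-1 cells; compounds (final up to 57.5 uM) added 1 h before LPS (250 ng/mL) and ATP (1.25 mM) stimulation; lower signal means less secretion.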
The depositor's hits bear a star; ? = inconclusive; . = no result shown. Unless noted, the call rests on the fitted dose curve; in most records, active means well fitted curve in the direction sought with a large enough effect; inconclusive means small, poorly fitted or top-dose-only effect, or another doubt; inactive means no such curve, though single readings can be large; an effect the other way counts as inactive or inconclusive. Unless noted, on the % scale 0 is the no-effect control and ±100 the full control effect.

SMILES	HT1080-NT tox	DT40 TDP1 CPT	DT40 TDP1 no CPT	HT1080 IDH1KD tx	IL1B secr inh
CCOC(=O)c1c(C)oc2nc(C)nc(NC(C)c3ccccc3)c12 (stereo not drawn)	.	21µM*	16µM*	.	.
O=C(NCCCN1CCCC1=O)Nc1ccc([N+](=O)[O-])cc1	12%	-1%	2%	14%	0
COc1ccc(/C=C2/CCC(CN3CCOCC3)C2=O)cc1 (stereo not drawn)	?	1.2µM*	1.2µM*	6.5µM*	-103*
C[C@H]1CN(CCc2ccccc2)C(=O)[C@@H]1CC(=O)NCc1ccccc1	24%	?	?	11%	21
COc1ccc(NC(=O)CCCn2c(=O)c3cccn3c3ccccc32)c(OC)c1	.	13µM*	10µM*	.	.
CC(C)C(NC(=O)c1ccccc1)C(=O)N/N=C\c1ccco1 (stereo not drawn)	19%	-12%	-1%	13%	-4
CCOc1ccc(NC(=O)C2CCC(CNS(=O)(=O)c3ccc(Br)s3)CC2)cc1 (stereo not drawn)	.	-21%	?	.	.
CCOC(=O)c1cnc2c(ccc3ccccc32)c1Nc1ccc(OC)c(OC)c1	.	4.6µM*	4.6µM*	.	.
O=C(O)c1cc([N+](=O)[O-])ccc1-c1ccc([N+](=O)[O-])cc1C(=O)O	9%	2%	3%	17%	?
COc1cccc(C(=O)Nc2ncc3c(n2)CC(c2ccc(OC)cc2OC)CC3=O)c1 (stereo not drawn)	7.9µM*	2.9µM*	4.1µM*	7.9µM*	17
COc1ccc(C(=O)N/C(=C\c2cccc([N+](=O)[O-])c2)C(=O)Nc2cccc(C(=O)O)c2)cc1	2%	13%	-1%	28%	4
COc1cccc(CN2CCC2(C)C(=O)Nc2cccc(Oc3ccccc3)c2)c1F (stereo not drawn)	?	10µM*	7.3µM*	6.5µM*	-21
COc1cc(C(CC(=O)N2CCCC2)c2c(OC)cc(OC)c3ccc(=O)oc23)cc(OC)c1OC (stereo not drawn)	-3%	-14%	-25%	-8%	-6
Cc1ccc(NC(=O)C2CCCN2C(=O)OCc2ccccc2)cc1F (stereo not drawn)	-6%	?	?	-2%	1
O=C(COC(=O)c1ccccc1C(=O)c1ccc(Cl)c([N+](=O)[O-])c1)NC1CCCCCC1	8.9µM*	?	23µM*	3.2µM*	-107*
CCn1cc(C(=O)NCCc2ccc(C)cc2)c(=O)c2cc(S(=O)(=O)N3CCCCC3)ccc21	.	-10%	-9%	.	.
Cc1ccc2c(c1)N(C(=O)N1CCC(C(=O)NCCC3=CCCCC3)CC1)CC(C)O2 (stereo not drawn)	.	?	18µM*	.	.
O=C(NCCC1=CCCCC1)c1[nH]c(C(F)(F)F)nc1-c1ccccc1	?	16µM*	?	?	0
CCc1nn(-c2ccccc2)c2nc(-c3cccc(OC)c3)c3cc(OC)c(OC)cc3c12	.	3%	-2%	.	.
Cc1ccccc1Nc1nnc(-c2ccc(C)c(S(=O)(=O)N3CCOCC3)c2)c2ccccc12	.	?	16µM*	.	.
CCOC(=O)C1=CCN(S(=O)(=O)c2ccccc2)C1c1ccccc1 (stereo not drawn)	1%	?	?	1%	49
COc1ccc(/C=C/C(O)=C2/C(=O)N(C)C3(C)CC2c2ccccc2O3)cc1 (stereo not drawn)	?	23µM*	21µM*	?	-91*
CCN(CC(=O)NCc1ccc(F)cc1)CC(=O)Nc1cc(S(=O)(=O)N(C)C)ccc1C	4%	?	-15%	-1%	27
COc1ccc(-c2c(C(=O)c3ccc(Br)cc3)[nH]c(N)c2C(=O)c2ccccc2)cc1OC	24%	?	21µM*	?	10
Cc1cc(C)c2cc(CN(Cc3nnnn3C3CCCCC3)CC3CCCO3)c(=O)[nH]c2c1 (stereo not drawn)	?	?	13µM*	?	-6
CCOC(=O)c1c(C)n(C(=O)c2ccco2)c(=O)n1C(=O)c1ccco1	0%	-23%	-19%	4%	-68*
CCC(C)Sc1cc(C)c(C#N)c2nc3ccccc3n12 (stereo not drawn)	-11%	18µM*	16µM*	-21%	5
Cc1nc2ccc(C(=O)NCCCn3ccnc3)cn2c1N(C)C(=O)CCc1ccccc1	29%	-11%	3%	12%	2

Assay outcomes deposited in PubChem BioAssay by National Center for Advancing Translational Sciences (NCATS).
